Legend:
[1] = system: Human papillomavirus type 1a protein E7 (residues 44-93); assay: small molecules binding HPV E7 44-93 – biochemical, small-molecule microarray, residues 44-93, 635 nm fluorescence, primary screen (AID 1108); conditions: fluorescence 635 nm, higher = more signal;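 note: E7 fragment applied at 1 µg/mL in TBST for 1 h at 4 C; score combines spot fluorescence with its signal to noise ratio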
[2] = hepatitis C replication reporter changes, two-sided – Huh7 cells, luciferase reporter, HCV replication inhibitor project, primary screen (AID 1109); conditions: Huh7 HCV replicon luciferase reporter, 48 h; higher = more signal;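 note: huh7 hepatoma cells harbouring a luciferase neomycin HCV replicon reporter; luciferase luminescence as measure of HCV replicon replication; test concentration not given here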
[3] = molecular target: Left-right determination factor 2 (Homo sapiens) (UniProt O00292); assay: small molecules binding LEFTY2 protein – biochemical, small-molecule microarray, 635 nm fluorescence scan, primary screen (AID 1110); conditions: higher = more signal
Left-right determination factor 2 (Homo sapiens), sequence (O00292 whole entry, looked up): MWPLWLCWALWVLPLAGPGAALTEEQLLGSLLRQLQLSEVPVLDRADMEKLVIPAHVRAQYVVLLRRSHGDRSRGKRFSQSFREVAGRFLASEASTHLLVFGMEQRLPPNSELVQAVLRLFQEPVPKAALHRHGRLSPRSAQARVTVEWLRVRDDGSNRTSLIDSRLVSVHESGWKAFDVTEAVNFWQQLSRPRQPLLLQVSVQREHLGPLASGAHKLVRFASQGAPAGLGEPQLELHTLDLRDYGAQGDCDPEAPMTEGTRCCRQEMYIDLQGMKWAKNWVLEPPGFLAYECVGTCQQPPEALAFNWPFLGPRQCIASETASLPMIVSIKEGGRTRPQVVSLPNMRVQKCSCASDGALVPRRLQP

[4] = molecular target: Calmodulin-1 (Homo sapiens) (UniProt P0DP23); assay: small molecules binding calmodulin-1 with EGTA – biochemical, small-molecule microarray, Cy5-labelled CALM1, profiling panel (AID 1111); conditions: Cy5-CALM1 binding fluorescence, higher = more signal;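 note: labelled calmodulin applied in Tris saline Tween buffer holding calcium plus EGTA and DTT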
[5] = molecular target: Calmodulin-1 (Homo sapiens) (UniProt P0DP23); assay: small molecules binding Ca-loaded calmodulin-1 – biochemical, small-molecule microarray, Cy5-labelled CALM1, plus calcium, artefact control for SMM control-protein annotation, profiling panel (AID 1112); conditions: Cy5-CALM1 binding fluorescence, higher = more signal;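 note: score merges spot fluorescence with signal to noise from triplicate slides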
[6] = probe aWnt5a binding to arrayed compounds – biochemical, biotinylated probe, 635/667 nm fluorescence, primary screen (AID 1113); conditions: small-molecule microarray, higher = more signal;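 note: score merges 667 nm fluorescence intensity with signal-to-noise per printed feature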
[7] = probe aShh binding to arrayed compounds – biochemical, biotinylated probe, 635/667 nm fluorescence, primary screen (AID 1114); conditions: small-molecule microarray, higher = more signal;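 note: probe is biotin-labelled aShh protein from a stem cell growth factor screen; measures binding of labelled protein to compounds printed on the slide; score merges feature fluorescence at 667 nm with signal-to-noise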
[8] = probe aNog binding to arrayed compounds – biochemical, biotinylated probe, 635/667 nm fluorescence, primary screen (AID 1115); conditions: small-molecule microarray, higher = more signal;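 note: probe is biotinylated aNog protein used at 0.15 µg/mL for 1 h at 4 C; z-score combines 667 nm fluorescence of each spot with its signal to noise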
[9] = molecular target: Torsin-1A-interacting protein 1 (Homo sapiens) (UniProt Q5JTV8); assay: compound microarray binding of lysate hLAP1 – cell lysate, small-molecule microarray, COS7 lysate, 635/667 nm fluorescence, primary screen (AID 1116); conditions: 635 nm fluorescence, higher = more signal
Torsin-1A-interacting protein 1 (Homo sapiens), sequence (Q5JTV8 whole entry, looked up): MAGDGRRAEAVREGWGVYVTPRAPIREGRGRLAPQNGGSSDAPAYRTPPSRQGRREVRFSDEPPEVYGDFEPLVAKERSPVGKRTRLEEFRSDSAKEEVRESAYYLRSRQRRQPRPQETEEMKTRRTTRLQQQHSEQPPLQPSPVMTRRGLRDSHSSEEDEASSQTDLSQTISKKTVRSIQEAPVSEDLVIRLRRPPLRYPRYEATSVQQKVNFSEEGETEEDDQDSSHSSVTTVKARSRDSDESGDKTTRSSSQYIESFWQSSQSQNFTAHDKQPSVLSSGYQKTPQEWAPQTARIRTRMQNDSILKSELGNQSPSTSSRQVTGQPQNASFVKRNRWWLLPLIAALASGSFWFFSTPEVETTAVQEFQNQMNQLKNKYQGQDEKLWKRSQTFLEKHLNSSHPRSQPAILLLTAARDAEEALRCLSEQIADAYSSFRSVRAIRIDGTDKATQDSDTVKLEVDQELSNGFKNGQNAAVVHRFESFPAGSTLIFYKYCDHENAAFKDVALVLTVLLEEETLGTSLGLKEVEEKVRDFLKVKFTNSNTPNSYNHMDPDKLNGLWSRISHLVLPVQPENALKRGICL

[10] = molecular target: Alpha-bungarotoxin (Bungarus multicinctus) (UniProt P60615); assay: compounds binding labelled alpha-BTX control protein – biochemical, small-molecule microarray, Alexa647 label, 635/667 nm fluorescence, artefact control for SMM control protein annotation, profiling panel (AID 1117); conditions: alpha-BTX-A647 binding fluorescence, higher = more signal
Alpha-bungarotoxin (Bungarus multicinctus), sequence (P60615 whole entry, looked up): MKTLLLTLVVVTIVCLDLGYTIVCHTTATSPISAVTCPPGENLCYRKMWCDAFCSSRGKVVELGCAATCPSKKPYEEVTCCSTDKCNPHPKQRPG

SMILES	composite z-score [1]	z-score [2]	composite z-score [3]	composite z-score [4]	composite z-score [5]	composite z-score [6]	composite z-score [7]	composite z-score [8]	composite z-score [9]	composite z-score [10]
O=C1C2C=CC(C(O)c3cccs3)N(Nc3ccccc3)C2C(=O)N1c1ccccc1 (stereo not given)	0.407	-1.09	0.253	0.297	-0.971	0.0135	0.0469	0.371	0.403	0.38
COCCCNC(=O)[C@@]1(Sc2ccc(C)cc2)CC(=O)N(C2CCCCC2)[C@@H]1c1ccc(CO)cc1I	1.01	-2.63	0.816	0.99	0.565	-0.0853	-0.0362	-0.631	1.34	1.99
COc1cc2c(cc1O)C(c1ccc(CN3CCCC3)cc1)N(Cc1cccc(OC(F)(F)F)c1)CC2 (stereo not given)	0.743	-3.63	0.629	-0.0262	-0.664	-0.203	-0.0522	0.0583	0.62	1.61
CN(C)CCCCNC(=O)[C@H]1C[C@H]2C(=O)NCC(=O)N2[C@H]1c1cccc(OCCO)c1	-0.433	0.195	-0.443	0.0097	0.706	-0.0685	-0.285	-0.437	0.668	-0.115
N#Cc1ccc(C(O)C2C=CC3C(=O)N(c4ccccc4)C(=O)C3N2Nc2ccc([N+](=O)[O-])cc2)cc1 (stereo not given)	0.632	-1.2	0.0058	2.16	1.14	0.222	0.0434	0.595	1.69	1.96
CCOC(=O)C1=CC[C@@H](c2ccc(F)cc2)N(S(=O)(=O)c2ccc(C)cc2)[C@H]1c1ccc([N+](=O)[O-])cc1	1.34	-1.05	-0.248	1.56	-0.171	0.0323	-0.138	-0.158	0.341	0.937
COCCOC(=O)N1C(=O)[C@@]2(c3cc(C#CC4=CCCCC4)ccc31)[C@H](c1ccccc1OCCO)N1[C@H](c3ccccc3)[C@H](c3ccccc3)OC(=O)[C@H]1[C@@H]2C(N)=O	1.32	-3.44	0.62	0.367	-0.416	-0.0758	-0.167	-0.512	0.383	0.161
CCc1cccc(NC(=O)O[C@H]2[C@H](OC(=O)Nc3ccc4c(c3)OCO4)[C@H](OC(=O)Nc3ccc4c(c3)OCO4)[C@@H](OC)O[C@@H]2CO)c1	1.47	-0.548	-0.263	0.949	-0.943	-0.0087	0.131	-0.312	0.154	1.18
COC(=O)c1ccc([C@H](NC(=O)c2ccccc2)[C@]2(C)C[C@H]2C2CCCCC2)cc1	1.3	-1.61	-0.254	1.73	1.47	0.0805	0.315	1.68	0.462	1.09
O=C1c2ccccc2[C@](Cc2ccccc2I)(C(=O)O)[C@H](c2ccc(CO)cc2)N1Cc1ccccc1	1.17	-0.837	-1.04	1.34	0.83	-0.0846	-0.26	-0.215	0.712	2.38
C[C@H]1NC(=O)C([C@@H](C)OCc2ccccc2)NC(=O)[C@@]23C(=O)N[C@@H](Cc4ccccc4)C2[C@H](C)[C@@]2(C)O[C@H]2C3/C=C/C/C=C\CNC1=O (stereo not given in full)	-0.037	-1.52	0.39	-0.553	-0.854	-0.213	-0.0553	-0.0602	-0.0194	0.21
COC(=O)[C@@]1(Cc2ccc(F)cc2)[C@H]2c3cc(C(=O)N(C)C)n(CCO)c3C[C@H]2CN1C(=O)c1ccccc1	-0.0095	-0.896	-0.388	0.987	0.322	-0.0271	0.494	1.33	1.47	-0.148
COc1ccc(CCNC(=O)[C@@]2(C)c3ccccc3C(=O)N(Cc3cc(C(F)(F)F)cc(C(F)(F)F)c3)[C@H]2c2ccc(CO)cc2)cc1	1.28	-2.25	0.0779	1.33	-0.228	-0.152	-0.0669	0.242	0.548	-0.183
COCCOC(=O)N1C(=O)[C@@]2(c3ccccc31)[C@H](C(=O)N1CCCCCCC1)[C@H]1C(=O)O[C@H](c3ccccc3)[C@H](c3ccccc3)N1[C@@H]2c1ccc(O)cc1	1.4	-1.06	1.17	2.73	1.56	1.39	1.04	2.12	5.09	3.37
CC(C)CNC(=O)[C@@H]1c2ccccc2C(=O)N(C(C)C)[C@H]1c1ccc(CO)cc1	-0.043	-0.972	-0.269	-0.451	0.0584	-0.24	-0.2	0.49	1.58	-0.75
COCCOC(=O)N1C(=O)[C@@]2(c3cc(C#CCCO)ccc31)[C@H](c1ccc(O)cc1)N1[C@H](c3ccccc3)[C@H](c3ccccc3)OC(=O)[C@H]1[C@@H]2C(=O)N1CCc2cc(OC)c(OC)cc2C1	1.41	-0.561	1.14	0.422	-0.0529	0.129	-0.153	1.32	1.13	1.11
C=CCC(OC(C)=O)[C@@H]1[C@@H](N(Cc2ccc(-c3cccc(C(F)(F)F)c3)o2)C(=O)c2cccc3ccccc23)c2cc(OCCCO)ccc2N1C(=O)c1ccc2ccccc2c1 (stereo not given in full)	-0.423	0.0329	-0.382	-0.34	0.17	-0.108	-0.0709	0.0649	0.49	0.108

Source: PubChem BioAssay
